# Reference: PubChem BioAssay AID651636 (Sanford-Burnham Center for Chemical Genomics, 2012)
# In all, about 360,000 compounds went through this assay and about 3,000 (0.83%) were called active. No stated cut-off is given here; in the data, active means inhibition above about 38%; inactive means the rest. The list comes from a sample in which actives are over-represented; it also holds similar structures and randomly drawn compounds.
# Biological target: G-protein coupled receptor 183 (Homo sapiens) (UniProt P32249)
# Assay: blockers of oxysterol-driven EBI2 arrestin signaling – cell-based, luminescence, 7a,25-OHC stimulation, uHTS, primary screen (AID 651636);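 further: enzyme fragment complementation signal reports receptor beta-arrestin coupling in cells; 0% = agonist plus DMSO wells and 100% = wells without agonist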
# Conditions: EBI2 beta-arrestin recruitment, 7a,25-OHC stimulated, at 5 µM, active compounds read high
# Chain of G-protein coupled receptor 183 (Homo sapiens) (P32249 whole entry, looked up, the tested form may be a part): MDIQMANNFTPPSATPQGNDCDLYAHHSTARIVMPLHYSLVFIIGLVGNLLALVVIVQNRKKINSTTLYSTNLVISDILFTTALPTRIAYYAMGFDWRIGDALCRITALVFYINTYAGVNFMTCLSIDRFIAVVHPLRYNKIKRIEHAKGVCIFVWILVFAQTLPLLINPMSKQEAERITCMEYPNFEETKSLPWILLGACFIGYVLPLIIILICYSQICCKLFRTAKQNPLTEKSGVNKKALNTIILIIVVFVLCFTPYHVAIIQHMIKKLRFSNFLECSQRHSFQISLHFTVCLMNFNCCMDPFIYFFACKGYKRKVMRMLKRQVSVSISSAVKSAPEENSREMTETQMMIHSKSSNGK
row,SMILES,inhibition
1,CC(=O)/C(=N\Nc1ccc(Cl)cc1Cl)Sc1cccc2cccnc12,63.7% (active)
2,O=C(Nc1ccc(S(=O)(=O)N2CCCCC2)cc1)C1CCN(C(=O)c2ccc(F)cc2)CC1,17% (inactive)
3,O=C(Nc1ccc2c(c1)CCC2)c1cccc(S(=O)(=O)N2CCN(c3ccc(F)cc3)CC2)c1,-5.81% (inactive)
4,O=C1C=C(c2cc(C(F)(F)F)cc(C(F)(F)F)c2)C[C@@H](c2ccc3c(c2)OCO3)C1,14% (inactive)
5,COc1ccc(NC(=O)C[C@H]2C(=O)N(CCc3ccccc3)C[C@@H]2C)cc1,2.26% (inactive)
6,COc1ccc(-c2cc(C3CCN(c4ncccc4[N+](=O)[O-])CC3)[nH]n2)cc1,37.5% (active)
7,CC[C@]1(C(=O)OC)[C@H]2C(=O)N(Cc3ccccc3)C(=O)[C@H]2[C@H]2CN=C(SCc3ccc(Cl)cc3)N21,19.5% (inactive)
8,CN(C)c1nc(=Nc2cccc(Cl)c2)ss1,1.94% (inactive)
9,COc1ccc(Sc2ccc(NC(=O)c3cccc(Cl)c3)cc2C#N)cc1,19.1% (inactive)
10,c1ccc(CCn2nnnc2CN2CCN(C3CCCC3)CC2)cc1,-2.13% (inactive)
11,Cc1ccc(S(=O)(=O)N2CCN(CC(=O)N/N=C/c3ccc(Br)s3)CC2)cc1,66.9% (active)
12,Clc1cccc(N=C2NN=C(c3ccc4c(c3)OCCO4)CS2)c1,49.5% (active)
13,O=S1(=O)CC(N2CCN(CCO)CC2)CN1Cc1cn(Cc2cccc(Cl)c2)nn1 (stereo unspecified),-6.79% (inactive)
14,CCc1nc2ccc(C(=O)Nc3cc(-c4ccccc4)ccc3OC)cn2c1N(CC)CC(=O)N(C)C,17% (inactive)
15,N#CC(=C1CCCC1)c1nc(-c2ccc(Cl)cc2)cs1,54.1% (active)
16,Fc1ccc(N2CCN(Cc3cnc(Oc4ccc(Br)cc4)s3)CC2)cc1,46.4% (active)
17,Cc1ccc(SCCC(=O)NC(C(C)C)C(C)C)cc1,5.4% (inactive)
18,[O-][n+]1onc2c1CCc1[nH]c(-c3ccccc3)nc1-2,3.97% (inactive)
19,COc1ccc(OC)c(/C=C/C(=O)c2ccc3c(c2)OCO3)c1,8.22% (inactive)

row,SMILES,inhibition
1,O=C(/C=C/c1cccc(C(F)(F)F)c1)N1CCN(c2ccccn2)CC1,55% (active)
2,CCCCC(=O)N(C)c1c(CC)nc2c(OCc3ccc(S(C)(=O)=O)cc3)cccn12,-7.39% (inactive)
3,NS(=O)(=O)c1ccccc1NC(=O)c1c(O)c2ccccc2[nH]c1=O,2.5% (inactive)
4,COc1ccc(C)cc1NC(=O)CSc1nnc(CC(=O)Nc2ccccc2F)n1C,6.35% (inactive)
5,Cc1onc(-c2ccccc2Cl)c1C(=O)N(Cc1ccc(N(C)C)cc1)C(C)C,1.77% (inactive)
6,Cc1cc(Cl)c2oc(C(=O)N(C)C(C)c3ccccn3)c(C)c2c1 (stereo unspecified),4.48% (inactive)
7,CC[C@]12c3[nH]c4cc(CCC(=O)N(C)C)ccc4c3CCN1C(=O)[C@@H](CC(=O)NCc1ccco1)C[C@@H]2C(=O)N1CCN(C(=O)c2ccco2)CC1,-5.36% (inactive)
8,O=C(Cc1ccc(Cl)cc1)NCc1nc(-c2ccccc2)no1,4.5% (inactive)
9,O=C(/C=C/c1cn(-c2ccccc2)nc1-c1ccc2c(c1)OCCO2)NCCCN1CCOCC1,3.63% (inactive)
10,CCOC(=O)N1CCN(S(=O)(=O)c2ccc(Br)cc2)CC1,8.56% (inactive)
11,Cc1oc2nc(SCC(=O)NCc3cccnc3)nc(N)c2c1C,-8.34% (inactive)
12,Cc1c(Br)c([N+](=O)[O-])nn1CC(=O)N1CCN(Cc2ccccc2)CC1,-9.97% (inactive)
13,CC(C)Cc1ccc(-c2cc3nc(NCc4cccc(Cl)c4)ccn3n2)cc1,47.4% (active)
14,CCOC(=O)[C@]12CCCC=C1N(CCC1=CCCCC1)C(=O)[C@H](CC(=O)N1CCCCC1)C2,8.47% (inactive)
15,O=C1C=C(c2cccc(Cl)c2)C[C@@H](c2ccc(F)cc2)C1,22.1% (inactive)
16,CCOc1ccc(S(=O)(=O)Nc2ccncc2)c(C)c1C,-5.77% (inactive)
17,Cc1cccc(CS(=O)(=O)c2ncc(Cl)c(C(=O)Nc3ccc(F)cc3)n2)c1,30.8% (inactive)
18,CC[n+]1c(C)n(-c2ccccc2)c2ccc(NC(C)=O)cc21,3.98% (inactive)
19,CC(=O)Nc1ccc(CNc2nc(NCCN(C)C)nc3cc(-c4ccccc4)sc23)cc1,0.94% (inactive)

row,SMILES,inhibition
1,CC(=O)c1ccc(S(=O)(=O)N2CCN(C(=O)/C=C/c3ccc4ccccc4n3)CC2)cc1,62.3% (active)
2,Cn1c(=O)cc(SCC(=O)N2CCN(C(=O)c3ccco3)CC2)c2ccccc21,-7.92% (inactive)
3,COC(=O)C[C@@H]1C=C[C@@H](NC(=O)c2ccc3c(c2)OCO3)[C@@H](CO)O1,0.556% (inactive)
4,COc1ccccc1N1CCN(C(=O)c2cc(=O)c3cc(C)ccc3o2)CC1,93.3% (active)
5,O=C(COc1ccc(Cl)cc1[N+](=O)[O-])N1CCCCC1,5.52% (inactive)
6,CCCC(c1nnnn1C(C)(C)C)N1CCN(Cc2ccccc2)CC1 (stereo unspecified),12.5% (inactive)
7,CC(=O)c1ccc(NC(=S)N(Cc2ccccc2)C(C)C2CC2)cc1 (stereo unspecified),-3.28% (inactive)
8,CC(=O)c1nn(-c2cccc(Br)c2)cc1C(=O)c1cccc2ccccc12,12% (inactive)
9,COc1ccc(N(CC(=O)Nc2cc(OC)ccc2OC)S(=O)(=O)c2c(C)noc2C)cc1,65.5% (active)
10,COCc1cc(C)n(CC(=O)NCC2CCCO2)c(=O)c1C#N (stereo unspecified),2.55% (inactive)
11,COc1ccc(CCNC(=O)CN(c2ccccc2)S(=O)(=O)c2ccccc2)cc1,-2.04% (inactive)
12,CC(=O)CCS(=O)(=O)c1ccc(C)c(C)c1,-7.62% (inactive)
13,Cc1cccc(NC(=O)CN2CCN(C(=O)C3CCN(C(=O)/C=C/c4ccccc4)CC3)CC2)c1C,79.2% (active)
14,Cn1c(NC(=O)c2ccco2)c(-c2ccccc2Cl)c(=O)c2ccccc21,2.45% (inactive)
15,Cc1noc(C)c1-c1ccc(C(=O)NCc2ccncc2)c2occc12,-22.7% (inactive)
16,Cc1cccc(Oc2c([N+](=O)[O-])c(=O)n(C)c3ccccc23)c1,-38.4% (inactive)
17,CC(=O)Nc1ccc(SCC(=O)Nc2ccccc2Oc2ccccc2)cc1,6.4% (inactive)
18,O=C(CN1CCN(c2ccc(Cl)cc2)CC1)c1ccccc1,2.55% (inactive)
